The subject of experiment [1] is Jurkat. Put plainly: mean cell size (FSC-A) relative to DMSO control (fraction of control); higher = larger cells. The following applies: 48 h. A digest of the protocol: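 Jurkat cells at 600 cells/µl were incubated for 1 h and then treated for 48h with the Enzo Screen-Well FDA Approved Drug Library v2.0 at 25µM, with DMSO at 0.9% (v/v) final. Compounds that reduced counts below 20% of controls were retested in 10-fold dilutions down to 25nM. Cell count and mean cell size, taken as forward scatter area, were measured by flow cytometry relative to solvent-only controls. Each plate carried 6-12 controls, and values are means of 3 biological replicates.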

Experiment [2] deals with Jurkat. Kind of experiment: cell count relative to DMSO control (fraction of control); higher = more cells (less growth inhibition). To be noted: 48 h.

SMILES strings stand for the structures. Counter-ions that a name gives are not always drawn. ± gives the standard deviation.

The molecule `CC(C)(C)NC[C@H](O)COc1cccc2c1CCCC2=O` [Levobunolol·HCl] (concentration: 25 µM) came in with a mean cell size in the experiment with Jurkat [1] of 0.964 ± 0.056. Further, the cell count in the experiment with Jurkat [2] turned out to be 1.11 ± 0.03.

Regarding `Oc1c(Cl)cc(Cl)c(Cl)c1Cc1c(O)c(Cl)cc(Cl)c1Cl` [Hexachlorophene] (concentration: 2.5 µM), the mean cell size in the experiment on Jurkat [1] turned out to be 0.904 ± 0.016. The cell count in the experiment on Jurkat [2] came to 0.433 ± 0.035.

For the molecule `CCCN1CCCC[C@H]1C(=O)Nc1c(C)cccc1C` [Ropivacaine·HCl Monohydrate] (concentration: 25 µM), in the experiment with Jurkat [1], the mean cell size came out at 0.978 ± 0.014. Besides, the cell count in the experiment on Jurkat [2] was 0.995 ± 0.057.

On to `CCOC(=O)[C@H](CCc1ccccc1)N[C@@H](C)C(=O)N1[C@H](C(=O)O)C[C@H]2CCCC[C@@H]21` [Trandolapril] (concentration: 25 µM), for which the mean cell size in the experiment on Jurkat [1] came out at 0.973 ± 0.044. The cell count in the experiment with Jurkat [2] stood at 0.924 ± 0.12.

On to `CCCNCC(O)COc1ccccc1C(=O)CCc1ccccc1` (stereo not drawn) [Propafenone·HCl] (concentration: 25 µM), for which, in the experiment on Jurkat [1], the mean cell size turned out to be 1.06 ± 0.02. The molecule also registered a cell count in the experiment on Jurkat [2] of 0.605 ± 0.13.

Regarding `C[C@@H]1C[C@H]2[C@@H]3CCC4=CC(=O)C=C[C@]4(C)[C@@]3(F)[C@@H](O)C[C@]2(C)[C@@]1(O)C(=O)CO` [Dexamethasone] (concentration: 25 µM), the mean cell size in the experiment with Jurkat [1] came to 0.917 ± 0.019. Moreover, the cell count with Jurkat [2] came out at 0.819 ± 0.11.

The molecule `CN(CCOc1ccc(CC2SC(=O)NC2=O)cc1)c1ccccn1` (stereo not drawn) [Rosiglitazone] (concentration: 25 µM) registered a mean cell size with Jurkat [1] of 0.996 ± 0.063. The molecule also had a cell count in the experiment with Jurkat [2] of 0.718 ± 0.069.

On to `CC(=O)OC(C)C[N+](C)(C)C` (stereo not drawn) [Methacholine Chloride] (concentration: 25 µM), for which, in the experiment on Jurkat [1], the mean cell size turned out to be 1.05 ± 0.022. For the same molecule, in the experiment with Jurkat [2], the cell count amounted to 0.921 ± 0.049.

Molecule `CC[C@@]1(O)C(=O)OCc2c1cc1n(c2=O)Cc2cc3c(CN(C)C)c(O)ccc3nc2-1` [Topotecan·HCl] (concentration: 25 nM) gave a mean cell size in the experiment on Jurkat [1] of 1.31 ± 0.064. In the experiment on Jurkat [2], this molecule returned a cell count of 0.199 ± 0.016.
